PubChem BioAssay AID651820 (National Center for Advancing Translational Sciences (NCATS), 2012)
Screen size: about 340,000 compounds; about 12,000 (3.5%) were called active. A call without a number means that no potency is given here. Another 18% or so got no clear call; they are omitted. Only a selection was taken, and actives are over-represented in it overall. Values without a mark were called inactive. Calls follow the shape of the dose curve; as a rule, active = well fitted inhibition curve with a large enough effect; inconclusive = small, poorly fitted or top-dose-only effect, or another doubt; inactive = no such curve, though single readings can be large or run the other way.

Assay: qHTS Assay for Inhibitors of Hepatitis C Virus (HCV)
Details: Huh7.5.1 HCVcc-Cre infection, luciferase reporter, 44 h; series mostly up to 41.8 µM
In short: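 A cell-based infection assay in which seeded cells (1,000 per well) receive test compound after 4 h, are inoculated with HCVcc-Cre at approximately 0.5 moi, and are incubated 44 h before luminescence detection.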
Potency is read from the fitted curve at half-maximal effect.

| Compound | Potency | activity change, negative = inhibition |
| --- | --- | --- |
| CC(=O)OC1C2(CC3N4C(=O)C5(CO)SSC4(CC31O)C(=O)N5C)OC(C)C(C)(C)C2=O (configuration not stated) | 0.562 µM (active) |  |
| O=C(OCCN1C(=O)c2ccccc2C1=O)[C@@H]1CC(O)CN1S(=O)(=O)c1ccccc1[N+](=O)[O-] (some centres not stated) | inactive |  |
| COC(=O)C1=C(c2ccccc2OCc2ccccc2)C[C@@H]2CC[C@H]1N2C(=O)NCc1ccc(OC)cc1 | 11.2 µM (active) |  |
| CC(=O)Nc1ccc(NC(=O)COc2ncnc3ccccc23)cc1 | inactive |  |
| O=C1N/C(=C/c2cccn2-c2ccccc2)C(=O)N1c1cccc(Cl)c1 | inactive |  |
| CC(C)(C)Nc1nc(-c2ccccn2)nc2ccccc12 | 4.47 µM (active) |  |
| Cc1nc2ccccc2c(C(=O)O)c1-c1ccccn1 | inactive |  |
| COc1ccc(/C=N/NS(=O)(=O)c2ccc(NC(C)=O)cc2)cc1 | inactive |  |
| COc1cccc(NC(=O)COc2cccnc2[N+](=O)[O-])c1 | inactive |  |
| O=C(COC(=O)c1cccnc1Cl)Nc1ccc(S(=O)(=O)N2CCOCC2)cc1 | inactive |  |
| CC1(C)CC2CC(C)(CN2c2ncnc3ccc(Br)cc23)C1 (configuration not stated) | 10 µM (active) |  |
| CC(=O)NCc1ccc(-c2csc(NC(=O)CCCc3nc4ccccc4c(=O)[nH]3)n2)cc1 | inactive |  |
| O=C(NC1=CC(=O)c2ccccc2C1=O)c1ccccc1 | 6.31 µM (active) |  |
| Cc1ccc(Nc2c3c(nc4ccccc24)CCC3)cc1 | inactive |  |
| O=C(Nc1ccc(N2CCOCC2)cc1)c1ccc2c(c1)OCO2 | inactive |  |
| COc1cccc(NC(=O)c2ccc(Cn3cc([N+](=O)[O-])cn3)o2)c1 | inactive |  |
| C=CCn1c(CSc2nc3ccccc3s2)nnc1SCC(=O)NCc1ccco1 | inactive |  |
| CCCCC[C@@H]1C=C(C(=O)O)[C@H](c2ccc(C#N)cc2)N1S(=O)(=O)c1ccc(C)cc1 | inactive |  |
| COc1ccc(-c2ccc(CNCCCN3CCOCC3)o2)cc1Cl | 11.2 µM (active) |  |
| O=C(Cn1cnc2c(OCc3ccccc3)ncnc21)NCc1nc2ccccc2[nH]1 | inactive |  |
| CCCCCNC(=O)Cc1ccc(OC)cc1 | inactive |  |
| CCOc1ccc(NC(=O)c2ccc(NC(=O)CN3C(=O)C(=O)N(CC(C)C)C3=O)cc2)cc1 | inactive |  |
| CN(C)c1ccc(/C=C2\NC(=S)N(Cc3ccccc3)C2=O)cc1 | inactive |  |
| Cc1cccc(Cn2c(N3CCN(c4ccccc4)CC3)nc3c2c(=O)n(C)c(=O)n3C)c1 | 14.1 µM (active) |  |
| O=C(NC(=O)c1ccccc1)NC(=O)c1ccccc1 | inactive |  |

| Compound | Potency | activity change, negative = inhibition |
| --- | --- | --- |
| CN(C(=O)CSc1nnc(C2CC2)n1C)C1CCCc2ccccc21 (configuration not stated) | inactive |  |
| COc1cccc(OC)c1C(=O)NC(=S)N1C[C@H]2C[C@H](C1)c1cccc(=O)n1C2 | inactive |  |
| CCCCCCCCCCCCn1ccc(=N)cc1 | 0.501 µM (active) |  |
| O=C1C=C(NS(=O)(=O)c2ccccc2)C(=O)c2ccccc21 | inactive |  |
| COc1ccc(NS(=O)(=O)c2ccc(Oc3c(C#N)cccc3C#N)cc2)cc1 | 17.8 µM (active) |  |
| CN1CCN(c2ccc(NC(=O)c3cc(Cl)c4c(c3)OCCO4)cc2)CC1 | 10 µM (active) |  |
| COc1ccc(C(=O)NCCCN2CCOCC2)cc1Br | inactive |  |
| O=C(O)c1ccccc1/C=N/Nc1ccc(S(=O)(=O)Nc2ccc(Cl)cc2)cc1[N+](=O)[O-] | inactive |  |
| c1ccc(-c2noc(-c3cccs3)n2)nc1 | inactive |  |
| Cc1cccc(NS(=O)(=O)c2ccc(C)c(C(=O)NCc3cccnc3)c2)c1 | inactive |  |
| O=C(CSc1c2c(nc3ccc(Cl)cc13)CCCC2)NCc1ccco1 | inactive |  |
| CCOc1ccc(S(=O)(=O)N2CCN(C(=S)NCC3CCCO3)CC2)cc1 (configuration not stated) |  | -4.09% [at 8.37 µM] |
| Cc1noc(C)c1C(=O)N1CCOCC1 | inactive |  |
| O=C(CCNS(=O)(=O)c1ccc(Br)cc1)NCC1CCCO1 (configuration not stated) | inactive |  |
| O=C(CSc1nc2cc3c(cc2c(=O)n1CCC1=CCCCC1)OCO3)NCc1ccco1 | inactive |  |
| CC(NS(=O)(=O)c1ccc(Br)cc1)C(=O)NCC1CCCO1 (configuration not stated) | inactive |  |
| O=C(COC(=O)CCCN1C(=O)c2cccc3cccc(c23)C1=O)NC1CCS(=O)(=O)C1 (configuration not stated) | inactive |  |
| COc1ccc(C(=O)N2CC3(C)CC2CC(C)(C)C3)cc1OC (configuration not stated) | inactive |  |
| Cc1ccc(-c2csc(C(C#N)=C(O)CN3CCN(C(=O)c4ccco4)CC3)n2)cc1 | inactive |  |
| COc1ccc(S(=O)(=O)N(C)CC(=O)NCCCN2CCOCC2)cc1Cl | inactive |  |
| CC(C)COc1ccc(C(=O)NNC(=O)CCC(=O)c2cccs2)cc1 | inactive |  |
| O=C(COC(=O)COc1cccc(F)c1)NCC1CCCCC1 | inactive |  |
| N#Cc1ccccc1S(=O)(=O)N1CCN(C(=O)c2cc(-c3ccccc3)nn2-c2ccccc2)CC1 | 11.2 µM (active) |  |
| CC(C)c1ccc(S(=O)(=O)N2CCN(C(C)C(=O)NC3CCCC3)CC2)cc1 (configuration not stated) | inactive |  |
| CC(Oc1cccc(Cl)c1)C(=O)Nc1ccc(S(=O)(=O)Nc2ncccn2)cc1 (configuration not stated) | inactive |  |

| Compound | Potency | activity change, negative = inhibition |
| --- | --- | --- |
| C=CCOc1cccc(C2C(C(=O)c3ccc(C)o3)=C(O)C(=O)N2c2nnc(C)s2)c1 (configuration not stated) | inactive |  |
| COC(=O)C(C)Sc1nc2c(c(=O)n(C)c(=O)n2C)n1Cc1cccc(C)c1 (configuration not stated) | inactive |  |
| CCN(c1ccccc1)S(=O)(=O)c1ccc(C(=O)Nc2ccccc2OC)cc1 | inactive |  |
| COc1ccc(/C=N/NC(=O)c2cc(-c3cccc(C)c3)nc3ccccc23)cc1O | inactive |  |
| Nc1ccccc1SCc1cc([N+](=O)[O-])cc2c1OCOC2 | inactive |  |
| O=C(c1cn(-c2ccccc2)nc1-c1cccnc1)N1CCN(S(=O)(=O)c2ccccc2F)CC1 | inactive |  |
| Cc1cccc(NC(=O)N2CC3CC(C2)c2cccc(=O)n2C3)c1 (configuration not stated) | inactive |  |
| COc1ccccc1C(=O)N1CC2(C)CC1CC(C)(C)C2 (configuration not stated) | inactive |  |
| C=CCN1C=C(C(=O)c2ccccc2)C(=O)CC1 | inactive |  |
| OC(CNCC1CCCO1)Cn1c2ccc(Br)cc2c2cc(Br)ccc21 (configuration not stated) | 35.5 µM (active) |  |
| O=C(O)C(=Cc1ccccc1[N+](=O)[O-])c1ccccc1 | inactive |  |
| Cn1c(CC(=O)NNC(=O)c2ccccc2F)nc2ccccc21 | inactive |  |
| CCCC(CNC(=O)COC(=O)C1=NNC(=O)CC1)c1ccc(Cl)cc1Cl (configuration not stated) | inactive |  |
| O=C(NCCC(=O)N1O[C@@H]2C=C[C@H]1C2)OCC1c2ccccc2-c2ccccc21 | inactive |  |
| CCOC(=O)[C@H]1[C@H]2COc3ccccc3[C@@H]2N2C(=O)CN(Cc3ccccc3)C(=O)[C@@]12C | inactive |  |
| COc1ccc(S(=O)(=O)N2CCN(C(=S)NCC3CCCO3)CC2)cc1OC (configuration not stated) | inactive |  |
| C=C(C)Cn1c(SCC(=O)NCc2ccco2)nc2sc3c(c2c1=O)CCC3 | 8.91 µM (active) |  |
| COC(=O)COc1ccc(S(=O)(=O)Nc2ccc(NC(C)=O)cc2)cc1 | inactive |  |
| CC(O)C(NS(=O)(=O)c1ccc(Cl)cc1)C(=O)OCc1cc([N+](=O)[O-])cc2c1OCOC2 (configuration not stated) | 10 µM (active) |  |
| CC(=O)Nc1ccc(Nc2c3ccccc3nc3ccccc23)cc1 | 7.08 µM (active) |  |
| CC1=CC(=NNS(=O)(=O)c2ccc([N+](=O)[O-])cc2)CC(C)(C)C1 | inactive |  |
| COC(=O)C1=C(c2cccc(OCc3ccccc3)c2)C[C@@H]2CC[C@H]1N2C(=O)NNCc1ccccc1 | inactive |  |
| S=C(NCC1CCCO1)N1CCN(c2ccc(Cl)c(Cl)c2)CC1 (configuration not stated) | 10 µM (active) |  |
| COC(=O)C1=C(c2ccc(F)cc2OCc2ccccc2)C[C@@H]2CC[C@H]1N2C(=O)NCc1ccc2[nH]ccc2c1 | inactive |  |
| COc1ccccc1CNC(=O)COn1nnc2ccc(S(=O)(=O)N3CCOCC3)cc21 | inactive |  |

| Compound | Potency | activity change, negative = inhibition |
| --- | --- | --- |
| COc1ccc2[nH]c3c(c2c1)CCN1C(=O)C(CC(=O)NCCCN(C)C)C[C@H](C(=O)N2CCOCC2)[C@@]31CCC1CCCC1 (some centres not stated) | inactive |  |
| Cc1oc2c(c1C(=O)N1CCOCC1)C(=O)c1ccccc1C2=O | 5.62 µM (active) |  |
| O=C1/C(=C\c2ccsc2)NC(=S)N1c1ccccc1 | 11.2 µM (active) |  |
| COc1ccccc1NC(=O)N1C[C@@H]2C[C@@H](C1)c1cccc(=O)n1C2 | 1 µM (active) |  |
| O=S(=O)(NCCCc1ccccc1)c1ccc(Br)cc1 | inactive |  |
| CCn1c(=S)[nH]c2cc(S(=O)(=O)N3CCOCC3)ccc21 | inactive |  |
| CCCCCN1CC(O)=C(c2ccccc2)C1=N | inactive |  |
| CN1CCN(c2ccc(NC(=O)c3ccc4c(c3)OCCO4)cc2Cl)CC1 | inactive |  |
| CC(=O)c1ccc(NC(=O)C(C)OC(=O)c2ccc(NS(=O)(=O)c3ccc4[nH]c(=O)[nH]c4c3)cc2)cc1 (configuration not stated) | inactive |  |
| C[C@H](NS(=O)(=O)c1ccc(Cl)cc1)C(=O)OCC(=O)N1CCOCC1 | inactive |  |
| COc1cccc(NC(=O)c2nn(C34CC5CC(CC(C5)C3)C4)cc2[N+](=O)[O-])c1 | 31.6 µM (active) |  |
| CCOC(=O)c1ccccc1C(=O)N1CCOCCOCCOCC1 | inactive |  |
| COCCN(Cc1ccccc1)C(=O)Cc1ccc(S(=O)(=O)N2CCOCC2)s1 | inactive |  |
| COc1ccc(S(=O)(=O)N(C)C[C@@H]2Oc3ccc(NS(=O)(=O)c4cn(C)cn4)cc3C(=O)N([C@@H](C)CO)C[C@@H]2C)cc1 | inactive |  |
| CCCCN1CC(COCc2ccccc2)OCCS1(=O)=O (configuration not stated) | inactive |  |
| Cc1cc(Br)ccc1NC(=O)CN(C)C(=O)CN1C(=O)NC2(CCCC2)C1=O | inactive |  |
| N#Cc1ccccc1S(=O)(=O)N1CCN(Cc2c(O)ccc3ccccc23)CC1 | inactive |  |
| O=C(CSc1nc2ccc(Nc3nc(N4CCOCC4)nc(N4CCOCC4)n3)cc2s1)NCc1ccco1 | 5.01 µM (active) |  |
| O=C(Nc1ccon1)c1nc[nH]c1C(=O)NCc1ccccc1 | inactive |  |
| O=C1CC[C@@H]2CC3(C[C@@H]4CCN1[C@H]24)Nc1cc([N+](=O)[O-])ccc1NC3=NC1CCCCC1 (some centres not stated) | inactive |  |
| Cn1c(=O)c2c(nc(CN3CCOCC3)n2Cc2ccccc2)n(C)c1=O | inactive |  |
| C=CCn1c(SCC(=O)NCCCO)nc2sc3c(c2c1=O)CCC3 | inactive |  |
